From PubChem BioAssay AID1850 (Southern Research Specialized Biocontainment Screening …, 2009) come the findings set out here.

Each structure is given as a SMILES string. In all, about 310,000 compounds went through this assay and about 1,000 (0.32%) were called active. The rule behind the calls is not given here. Not all results are given here. Entries with a potency or affinity are not part of this list.

This assay in a line: PhoP regulon inhibitors, Salmonella typhi PhoP promoter GFP reporter, confirmatory (AID 1850).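 Note: 0% = induced wells with vehicle and 100% = uninduced wells.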 Conditions: fluorescence, 4 h, at 50 µM, stronger effect = higher value.
Consider `Nc1ccc(C(=O)OCc2nc3c(ccc4ccccc43)[nH]2)cc1`, for which the inhibition was 0.78% (inactive).

`CN(C)CCNc1oc(COc2ccc(Cl)cc2)nc1C#N`: the inhibition is 8.61% (inactive).

Regarding `Cc1cccc(OCc2nc(C#N)c(NCCN(C)C)o2)c1`, the inhibition was -1.98% (inactive).

For `Cc1ccc(S(=O)(=O)N2CCCC(C(=O)NCCc3ccc(S(N)(=O)=O)cc3)C2)cc1` (stereo not given), the inhibition is -14.1% (inactive).

Turning to `COc1ccc(-c2cc(C(=O)N(C)Cc3ccccc3F)c3ccccc3n2)cc1OC`, the inhibition is -13.2% (inactive).

As for `CCCn1nnc(NC(=S)NC(=O)/C=C/c2ccco2)n1`, the inhibition is -16% (inactive).

For `Cc1nn(-c2nc3ccccc3[nH]2)c(=O)c2ccccc12`, the inhibition was -19.2% (inactive).

Regarding `CC1=NN(c2nc3ccccc3[nH]2)C(=O)/C1=C/N(C)C`, the inhibition was -13.6% (inactive).

As for `CN1CC(C(=O)c2ccc(F)cc2)C(c2c(F)cccc2Cl)C1` (stereo not given), the inhibition was 7.43% (inactive).

As to `CCOC(=O)c1ccccc1NC(=O)CSc1nnc(C(C)C)n1CC`, the inhibition was 1.44% (inactive).

As for `CC(C)C[C@H](NC(=O)NCc1ccccc1Cl)C(=O)O`, the inhibition was 2.59% (inactive).

Regarding `Cc1ccc2c(c1)c1c(n2CC(O)CN2CCCCCC2)CCCC1` (stereo not given), the inhibition was -2.65% (inactive).

In the case of `Cc1ccc2c(c1)c1c(n2CC(O)CN2CCOCC2)CCCC1` (stereo not given), the inhibition was 5.45% (inactive).

`Cc1ccc2c(c1)c1c(n2CC(O)CNC(CO)(CO)CO)CCCC1` (stereo not given): the inhibition is -13.1% (inactive).

Regarding `Cc1ccc2c(c1)c1c(n2CC(O)CNC2CCCC2)CCCC1` (stereo not given), the inhibition is 14.4% (inactive).

On to `Cc1cc(C(=O)COC(=O)c2ccc(N)cc2)c(C)n1-c1c(C)n(C)n(-c2ccccc2)c1=O`, for which the inhibition is -9.39% (inactive).

Turning to `CSc1nc(N2CCOCC2)cc(N2CCOCC2)n1`, the inhibition was 2.38% (inactive).

As for `COc1ccc(Br)c(C(=O)NC2CCCC2)c1`, the inhibition was 2.12% (inactive).

As to `CCC(CC)C(=O)NCc1ccc(OC)cc1`, the inhibition was 22.8% (inactive).

As for `O=C1CN(C(=O)/C=C/c2cccc(Cl)c2)c2ccccc2N1`, the inhibition was 8.09% (inactive).

Regarding `O=C(CS(=O)(=O)c1ccc(F)cc1)NCc1ccccc1`, the inhibition was -1.23% (inactive).

In the case of `OCc1cn(-c2ccccc2)nc1-c1ccc(-c2nn(-c3ccccc3)cc2CO)cc1`, the inhibition was -10.8% (inactive).

On to `Cc1ccc(-c2nn(-c3ccccc3)cc2CSC(=N)N)cc1`, for which the inhibition was 17.4% (inactive).

As to `CNC(=O)NC(=O)COC(=O)c1ccccc1OCc1ccccc1`, the inhibition is 0.41% (inactive).

`CC(=O)N1CCC(=NNc2ccnc3cc(Cl)ccc23)CC1`: the inhibition is 0.99% (inactive).

Turning to `CCOC(=O)N1CCN(c2ccnc3cc(Cl)ccc23)CC1`, the inhibition was -0.34% (inactive).

On to `Oc1ccc(/C=N/Nc2ccnc3cc(Cl)ccc23)c(O)c1`, for which the inhibition is -3.01% (inactive).

Take `C/C(=N\Nc1cccc2cccnc12)c1ccc(N)cc1`: the inhibition was 10.3% (inactive).

As to `Oc1ccc(Nc2ccnc3cc(Cl)ccc23)cc1`, the inhibition was -4.09% (inactive).

For the compound `C/C(=N/Nc1ccnc2cc(Cl)ccc12)c1ccc(O)cc1`, the inhibition was -22.6% (inactive).
